Rows were chosen to be rich in hits. Some 4% of all compounds tested hit in one or more screens of this group.
HSV replic up: enhancers of HSV replication in host cells, fold increase, host cell viability. hit rate 0.005% among 220,000. maximum fold increase. HSV replication augmentation in cells; in the data active = maximum fold increase above about 1.5; inconclusive = no clear call, values can overlap the other calls; tested in PC3 cells
ROMK primary: ROMK potassium channel modulators, primary screen, cell-based, thallium flux, MLSMR library. ATP-sensitive inward rectifier potassium channel 1 (Homo sapiens), P48048. Tet-inducible ROMK, thallium flux fluorescence; actives lie on both sides. B-score at 10 µM. hit rate 2% among 130,000;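 active = signal ratio slope over the read window, or its plate-corrected B-score, at least 3 SD from the plate mean, either direction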;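 also: B-score of the F/F0 ratio slope over 7 to 12 s after thallium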
Arbovirus inh: antivirals against arbovirus infection, primary screen, cell-based, full library, 10K replicate subset; hit rate 0.37% among 200,000; AID 1251, 2008; inhibition, % at 10 µM; arbovirus infection cell-based antiviral screen; in the data active = inhibition above about 30%
Measles CPE: compounds protecting cells from measles virus cytopathic effect, primary screen, measles RdRp inhibitor project, single point, MLSMR library, absorbance. Measles virus-infected cells, CPE protection. protection (pct of control), % at 4 µM. hit rate 1.5% among 140,000; in the data active = protection mostly above about 24%, no sharp cut-off; inactive = mostly below about 26%
KCC2 mod: KCC2 cotransporter modulators, thallium flux, primary screen, cell-based, HEK293 KCC2, FluoZin-2 fluorescence, MLSMR. Solute carrier family 12 member 5 (Homo sapiens), Q9H2X9. KCC2 cells, thallium flux FluoZin-2 fluorescence. B-score of Tl+ flux slope (higher = more flux/activation; lower = inhibition) at 10 µM. hit rate 2.2% among 190,000. AID 1456, 2008;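 active = thallium flux slope and its plate-corrected score both differing from the plate sample mean at a set confidence after two filtering rounds, in either direction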;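 also: slope of fluorescence scaled to starting intensity during 10 to 20 s after thallium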
Target sequence (Q9H2X9 whole entry, looked up): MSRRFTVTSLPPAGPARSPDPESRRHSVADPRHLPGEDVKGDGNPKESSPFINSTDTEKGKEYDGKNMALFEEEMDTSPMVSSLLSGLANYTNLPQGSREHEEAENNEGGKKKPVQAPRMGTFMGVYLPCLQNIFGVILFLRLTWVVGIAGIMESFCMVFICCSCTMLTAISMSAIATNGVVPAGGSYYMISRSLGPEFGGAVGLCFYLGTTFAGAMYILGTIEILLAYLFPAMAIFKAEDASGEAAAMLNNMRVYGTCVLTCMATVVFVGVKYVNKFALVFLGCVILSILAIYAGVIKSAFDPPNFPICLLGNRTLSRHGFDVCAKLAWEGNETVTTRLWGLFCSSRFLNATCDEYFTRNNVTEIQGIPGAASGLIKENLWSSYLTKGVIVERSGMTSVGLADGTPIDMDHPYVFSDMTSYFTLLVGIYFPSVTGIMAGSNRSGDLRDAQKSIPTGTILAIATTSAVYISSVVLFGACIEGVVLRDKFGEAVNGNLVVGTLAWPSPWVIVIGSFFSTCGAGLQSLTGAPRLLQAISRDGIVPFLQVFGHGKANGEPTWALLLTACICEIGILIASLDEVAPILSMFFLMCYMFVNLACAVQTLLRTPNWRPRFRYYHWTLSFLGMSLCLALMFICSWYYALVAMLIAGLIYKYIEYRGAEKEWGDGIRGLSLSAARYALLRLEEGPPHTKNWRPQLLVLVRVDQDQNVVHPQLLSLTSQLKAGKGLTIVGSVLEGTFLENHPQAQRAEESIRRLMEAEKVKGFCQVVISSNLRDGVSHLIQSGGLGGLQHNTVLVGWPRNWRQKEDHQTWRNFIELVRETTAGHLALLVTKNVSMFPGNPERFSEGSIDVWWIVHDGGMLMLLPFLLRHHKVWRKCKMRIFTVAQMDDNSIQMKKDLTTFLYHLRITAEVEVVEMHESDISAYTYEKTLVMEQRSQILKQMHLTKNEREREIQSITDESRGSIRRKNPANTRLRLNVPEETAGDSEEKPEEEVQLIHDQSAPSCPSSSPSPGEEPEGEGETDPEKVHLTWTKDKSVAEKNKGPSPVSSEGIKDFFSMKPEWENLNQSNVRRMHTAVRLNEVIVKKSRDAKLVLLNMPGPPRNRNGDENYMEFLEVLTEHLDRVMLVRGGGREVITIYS
ROMK hit retest: ROMK channel modulator hit retest, confirmation, cell-based, thallium flux, duplicate, resupplied hits. shares compounds with ROMK primary. fluorescence ratio; hits give low values. normalized thallium flux (F/F0 slope) at 10 µM. hit rate 54% among 3,000. AID 1917, 2009;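 active = Flux at 10 µM at least 3 SD below or above vehicle control mean in one or both replicates; inconclusive = no clear call, values can overlap the other calls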
Numbers without * were called inactive; i = inactive; ? = inconclusive; · = no result given.

SMILES	HSV replic up	ROMK primary	Arbovirus inh	Measles CPE	KCC2 mod	ROMK hit retest
O=C(C1CCN(Cc2ccccc2)CC1)N1CCCC1	·	·	0.5	5.0	0.504	0.0738
O=S(=O)(NCc1ccccc1)c1ccc(S(=O)(=O)NCC2CCCO2)cc1 (stereo unspecified)	i	-0.542	-0.3	·	0.0918	·
CS(=O)(=O)c1ccc(S(=O)CC(=O)OCc2ccccc2)c([N+](=O)[O-])c1 (stereo unspecified)	i	-5.34*	-27.3	·	·	0.0534*
Cc1ccccc1C(=O)NC(=S)Nc1ccc(S(=O)(=O)N(C)c2ccccc2)cc1	i	·	0.6	13.8	0.684	·
CN(C)c1ccc(-c2ccc([C@H]3[C@@H]4C=CCC[C@@]4(C)C(=O)N3Cc3ccccc3)c(F)c2)cc1	i	·	·	·	0.284	·
O=C1OC(c2cccs2)=N/C1=C\c1ccc(-c2cccc(Cl)c2)o1	i	·	-0.4	10.5	·	0.0518*
O=C(C[n+]1cccc(CNC(=O)c2ccc(OC(F)F)cc2)c1)Nc1ccc(SC(F)F)cc1	i	-4.03*	-9.3	4.3	-0.507	0.0705
COc1ccc2cc(C(c3nnnn3Cc3ccc(F)cc3)N3CCCCCC3)c(=O)[nH]c2c1 (stereo unspecified)	i	·	-1.4	23.1	-0.115	0.0557*
Cc1ccc(NC(=O)NCC2CCN(Cc3cc(C)ccc3Cl)CC2)c(C)c1	i	-3.76*	-6.2	·	0.0211	0.0544*
C/C(=N\NC(=O)c1cccc(N/N=C(\C)c2cc(O)ccc2O)c1)c1cc(O)ccc1O	i	2.03	-12.1	·	0.898	·
CC(C)c1ccc(OCC(=O)Nc2cccc3c2CCCC3)cc1	i	·	-6.2	-0.3	0.12	·
NC(CS(=O)O)C(=O)O (stereo unspecified)	i	·	·	·	·	·
Nn1c(SCc2ccccc2F)nnc1-c1ccccn1	i	·	·	·	-0.0112	·
CCOC(=O)c1ccc(Oc2cc(C)nc(Cl)n2)cc1	i	·	·	·	1.27	·
Cc1onc(-c2c(Cl)cccc2Cl)c1C(=O)N=C(N)N1CCOCC1	i	·	·	·	·	·
O=C(Nc1ccccc1)Nc1ccc(Cl)c([N+](=O)[O-])c1	i	-1.17	-42.9	1.9	-1.49	·
N#C/C(=C\c1cccc([N+](=O)[O-])c1)C(=O)NCC1CCCO1 (stereo unspecified)	i	-10.8*	-3.6	·	-1.24	0.0418*
CCCOC(=O)CSc1nnc(-c2ccc(Cl)cc2Cl)o1	i	0.0341	3.5	2.8	-1.71	·
CCCN1C(=O)/C(=C/c2c(NCCCOC(C)C)nc3c(C)cccn3c2=O)SC1=S	?	·	7.7	3.0	-0.0627	0.0546*
CCOC(=O)c1ccc(NC(=O)COc2ccc(-n3cnnn3)cc2)cc1	i	1.44	1.8	·	·	0.0887
Oc1c(C=NCc2ccc(F)cc2)[nH]c2ccc(Br)c(Cl)c12	i	-5.18*	-20.9	22.6	·	0.0474*
NC(=O)N/N=C/c1cn(CC(=O)Nc2ccc(F)cc2)c2ccccc12	i	1.19	·	·	-0.448	·
ClC(Cl)(c1nnnn1-c1ccccc1)c1nnnn1-c1ccccc1	i	-2.82*	-31.1	6.9	-1.22	0.06*
Fc1ccc(COc2ccc(Br)cc2CNCc2ccncc2)cc1	i	-2.66*	-14.8	9.9	·	0.0628*
O=C(O)c1ccccc1C(=O)NCCc1c(C(=O)O)[nH]c2ccc(Cl)cc12	i	·	·	·	0.138	·
SMILES	HSV replic up	ROMK primary	Arbovirus inh	Measles CPE	KCC2 mod	ROMK hit retest
CCn1c(SCC(=O)Nc2ccc(C(C)=O)cc2)nc2nc3c(cc2c1=O)CCCC3	i	·	-4.8	0.2	·	·
O=c1c2ccccc2nc(/C=C/c2ccc([N+](=O)[O-])cc2)n1CCCO	i	-0.877	-5.7	7.6	-0.384	·
CCOC(=O)c1ccccc1-c1cn2cc(Cl)ccc2n1	i	0.0624	-8.0	·	-0.987	·
Cc1ccc2[nH]c3c(NCc4ccco4)ncnc3c2c1	i	-3.4*	-0.1	2.8	-1.18	0.0649*
Cn1cnc([N+](=O)[O-])c1S(=O)(=O)c1ccc(Cl)cc1	i	-4.81*	-32.6	1.3	-0.919	0.0593*
N#Cc1c2n(c3c(=O)n(Cc4ccccc4)cnc13)CCCC2	i	·	-11.0	4.9	-0.465	·
N#Cc1sc2nc3c(cc2c1N)CCCC3	i	2.75	17.2	23.0	0.0473	0.105*
CC1=C(C(=O)OCC2CCCO2)C(c2coc3ccc(Cl)cc3c2=O)C2=C(CCCC2=O)N1 (stereo unspecified)	i	-2.69*	3.4	·	0.145	0.0735
CC(=O)NCC(=O)OCN1C(=O)c2ccccc2C1=O	i	-0.303	2.8	17.8	0.185	·
O=C(c1cc2nc(C3CC3)cc(C(F)(F)F)n2n1)N1CCCC1	i	6.86*	-1.8	12.7	-0.545	0.0785
C=CCn1c(=O)/c(=C/c2ccc(O)cc2)s/c1=C(/C#N)c1nnc2n1CCCCC2	?	-1.12*	-15.2	0.8	·	0.0533*
COc1ccc(NC(=O)CS(=O)(=O)c2cn(CC(=O)N3CCOCC3)c3ccccc23)cc1	i	0.0534	2.9	·	0.555	·
CCCN1CCN(CCCNC(=O)c2cc3c(=O)[nH]c4ccccc4c3s2)CC1	i	-3.84*	-5.5	·	-1.23	0.0594*
CCN=C1SC(CC(=O)NCC)C(=O)N1CC (stereo unspecified)	i	3.05*	1.0	0.9	-0.0099	0.0811
CC1CN(C(=O)c2cc3c(s2)CCC3)CC(C)O1 (stereo unspecified)	i	·	0.0	12.2	0.719	0.0856
CCN(CC)c1ccc(NC(=O)c2cc(Cl)ccc2OC)cc1	i	1.26	-17.0	12.8	·	·
Cc1n[nH]c(=O)nc1NCCN(C)C	i	·	3.4	7.8	0.214	·
CSCCC(NS(=O)(=O)c1ccc(Cl)cc1)C(=O)OCC(=O)N1CCOCC1 (stereo unspecified)	i	6.32*	1.8	3.4	0.866	0.094
CCCn1c(SCC(=O)c2[nH]c(C)c(C(C)=O)c2C)n[nH]c1=O	i	·	·	·	-0.57	·
CCC(C)NCCOCCOc1ccc(Cl)cc1Br (stereo unspecified)	i	-0.868	-15.7	·	2.97	·
O=[N+]([O-])c1ccccc1/C=C/C=N/Nc1ccc(S(=O)(=O)Nc2ccc(Cl)cc2)cc1[N+](=O)[O-]	i	0.106	6.3	·	1.12	·
Cc1cccn2c(=O)c3cc(C#N)c(=NC(=O)c4ccncc4)n(CCCOC(C)C)c3nc12	i	-4.34*	-13.6	16.6	·	0.0494*
COc1ccc(-c2nc(CN3CCN(c4ncnc5ccccc45)CC3)c(C)o2)c(OC)c1	i	-2.65*	21.3	·	-2.76	0.0653*
CCc1ccccc1N(C1=NCCCS1)S(=O)(=O)c1ccc(C(C)(C)C)cc1	i	0.281	2.8	19.0	-1.74	·
O=C(COC(=O)C(Cc1ccccc1)NC(=O)c1ccco1)NC1CC1 (stereo unspecified)	i	-0.166	0.3	3.7	0.582	·
COc1cc(OC)nc(-n2ncc(Br)c(Br)c2=O)n1	i	-0.755	-35.2	1.6	-1.38	·

Screening results from PubChem BioAssay.
